The results in this text go back to PubChem BioAssay (NCI).

The panel holds about 79,000 compounds, 15% with a hit somewhere; the sample as a whole holds those more often. Active and inactive are the calls of the source. Cut-off read from the data, not from the text of the source: active = growth inhibition above about 70%; inactive = the rest.

A short description of this assay: NCI Yeast Anticancer Drug Screen. Data for the mec2-1 strain (AID 157). As to conditions: S. cerevisiae mec2-1 strain, at 50.0 µM, active compounds read high. As to the method: Growth inhibition of yeast strains with defined genetic alterations is measured as a screen for potential anti-cancer activity. Selected strains with alterations in DNA damage repair or cell cycle control were exposed to compounds and growth inhibition was measured relative to vehicle treated controls. The strain used in this assay is mec2-1
Turning to `C=CCOC(=O)NC(CCC(N)=O)C(=O)O` (stereo not given), the growth inhibition is 1.1% (inactive).
The same measure for `O=C(Nc1ccc(Br)cc1)c1cc(Cl)cc(Cl)c1Br`: 17.9% (inactive).
Regarding `CSC1(C)CC2C(CC1N1CCCCC1)C2(C)C` (stereo not given), the growth inhibition is -16.4% (inactive).
Under `COc1ccc(-c2cc(O)cc(C)c2N)c(OC)c1OC` stands 14.6% (inactive).
Consider `CNc1nc2c(C)ccc3[nH]c(NC)nc3c-2n1`, for which the growth inhibition is -25.1% (inactive).
Regarding `CCCCCN(CCOC(=O)c1ccc([N+](=O)[O-])cc1)CCOC(=O)c1ccc([N+](=O)[O-])cc1`, the growth inhibition was 4.7% (inactive).
Regarding `COc1cc(C2(C)OC(=O)c3ccccc32)c(OC)c2ccccc12` (stereo not given), the growth inhibition is 2.3% (inactive).
Turning to `Cc1ccccc1C(=O)N1CCOCC1`, the growth inhibition is 3.7% (inactive).
Under `O=c1nnc(O)c2ccn(O)cc1-2` stands -19% (inactive); under `CCCCCCCCCC(C)(O)C(N)=O` (stereo not given), -6.15% (inactive).
Under `O=[N+]([O-])c1ccccc1S(=O)(=O)NC1c2ccccc2Oc2ccccc21` stands 28.3% (inactive); under `COc1ccc2c(N=[N+]=[N-])c(-c3ccccc3)c(=O)oc2c1`, 2.6% (inactive); under `CC(=O)C1CCC2C3CC=C4CC(O)C=CC4(C)C3CCC12C` (stereo not given), 22.1% (inactive).
Under `O=C(Nc1ccc(Cl)c(Cl)c1)c1ccc(C(=O)Nc2ccc(Cl)c(Cl)c2)cc1` stands 19.1% (inactive).
Regarding `O=S1(=O)CS(=O)(=O)OCCO1`, the growth inhibition was 6.8% (inactive).
With `C[N+](C)(C)CCOC(=O)c1ccccc1CCl`, the growth inhibition is 8.35% (inactive).
With `C1CSCCSCCCSCCSCCCSCCSCCCSCCSC1`, the growth inhibition was 20.9% (inactive).
With `CCN(CC)c1ccc(N=C2C=CC(=O)C(NC(C)=O)=C2)c(C)c1`, the growth inhibition is -24.8% (inactive).
Turning to `Nc1nnc2c(=O)[nH]cnc2n1`, the growth inhibition was -8.8% (inactive).
As to `Cn1c2ccccc2c2[nH]c3ccccc3c(=O)c21`, the growth inhibition is 16.4% (inactive).
The same measure for `CC1(C)N=C(N)NC(Nc2ccc(Cl)cc2)=N1`: 9.05% (inactive).
Consider `CCCCOC(OCCCC)C(C)(C)CN(C)C`, for which the growth inhibition is 13.2% (inactive).
Under `O=C1CCC(CC2CCCCC2)CC1` stands -3.95% (inactive).
The same measure for `O=C(O)c1ccccc1CC(C(=O)O)C(=O)O`: 4.05% (inactive).
Under `Cc1cc2c(cc1C)NC1=C(N2)OC(c2ccc(Cl)cc2)C1=O` (stereo not given) stands 16.2% (inactive); under `CCCCCCC1NC(=S)N(c2ccccc2)C1=O` (stereo not given), 0.5% (inactive); under `CC(=O)OC/C=C(\C)CCC=C(C)C`, -23.4% (inactive).
On to `O=C1c2ccccc2C(=O)C1(O)c1c[nH]c2ccccc12`, for which the growth inhibition was 12.1% (inactive).
For the molecule `O=C1OC(=O)C2C1C1CCC2C1(c1ccccc1)c1ccccc1` (stereo not given), the growth inhibition was -0.95% (inactive).
Consider `CSc1nc(C=O)nc(SC)n1`, for which the growth inhibition was -12% (inactive).
As for `CCOC(=O)C1=C(C)N(NC(=O)OC)C2(N)N(NC(=O)OC)C(C)=C(C(=O)OCC)C12C#N` (stereo not given), the growth inhibition was -3.2% (inactive).
Consider `COc1cc(CCCOC(=O)/C=C/c2ccc(O)c(O)c2)cc(O)c1O`, for which the growth inhibition was -18.3% (inactive).
Under `CN(C)CCCNc1ccc2nnn3c4ccc([N+](=O)[O-])cc4c(=O)c1c23` stands 35% (inactive); under `O=C(COc1ccccc1)OC1CCCC1`, -13.4% (inactive); under `CCCCCCOC(=O)NC1c2ccccc2Oc2ccccc21`, 7.15% (inactive).
In the case of `NC(CSSCC(N)Cc1ccccc1)Cc1ccccc1` (stereo not given), the growth inhibition was -9.45% (inactive).
Under `O=C(CC1(O)C(=O)Nc2ccccc21)c1ccc(O)cc1O` (stereo not given) stands 15.4% (inactive).
For `COC(=O)C1CC2CC1C1C2SC(F)(F)C1(F)F` (stereo not given), the growth inhibition is -1.7% (inactive).
Regarding `O=C(OC1CCc2ccccc2C1)c1ccc(N=Nc2ccccc2)cc1` (stereo not given), the growth inhibition is 5.55% (inactive).
`CCCC(CCc1ccccc1)C(N)=O` (stereo not given): the growth inhibition is -5.7% (inactive).
